In all, about 220,000 compounds went through this assay and about 830 (0.38%) were called active.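 How the source made its calls: active means compound inhibiting the enzyme by more than half at any dose during confirmatory dose-response retesting; inconclusive means strong single-dose inhibitors picked by rank but not retested; inactive means the rest.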 The list is a sample of the results. Potency and affinity values are given separately.
Target: Leucine aminopeptidase (Plasmodium falciparum (isolate 3D7)) (UniProt Q8IL11)
Experiment: P. falciparum M17LAP inhibitors, primary screen, biochemical, fluorogenic H-Leu-NHMec substrate, 1536-well (AID 1619);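 further: plate controls were full reaction with DMSO carrier for no effect and no enzyme background for full effect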
Settings: recombinant M17LAP, H-Leu-NHMec fluorogenic kinetic assay; at 30 µM; stronger effect = higher value

Sequence of Leucine aminopeptidase (Plasmodium falciparum (isolate 3D7)) (Q8IL11 whole entry, looked up): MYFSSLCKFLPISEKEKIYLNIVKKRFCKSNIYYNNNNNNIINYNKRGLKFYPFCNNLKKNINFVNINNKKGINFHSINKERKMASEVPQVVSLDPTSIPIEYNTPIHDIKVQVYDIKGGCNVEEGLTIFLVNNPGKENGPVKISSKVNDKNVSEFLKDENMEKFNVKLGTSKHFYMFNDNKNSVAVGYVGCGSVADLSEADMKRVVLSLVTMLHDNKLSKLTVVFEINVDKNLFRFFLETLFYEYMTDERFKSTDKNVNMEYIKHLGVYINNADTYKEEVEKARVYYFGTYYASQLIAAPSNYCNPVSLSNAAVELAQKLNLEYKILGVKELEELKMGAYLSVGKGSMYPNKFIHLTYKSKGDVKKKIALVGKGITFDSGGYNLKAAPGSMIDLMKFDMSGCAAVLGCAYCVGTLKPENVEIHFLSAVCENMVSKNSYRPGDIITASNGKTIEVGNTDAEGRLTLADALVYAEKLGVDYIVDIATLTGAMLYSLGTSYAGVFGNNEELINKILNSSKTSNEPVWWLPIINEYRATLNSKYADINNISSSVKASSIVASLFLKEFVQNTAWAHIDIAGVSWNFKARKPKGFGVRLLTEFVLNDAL

inhibition, inactive:
Nc1cc(C(F)(F)F)ccc1Nc1ccccc1 -4.7%
CCCCOC(=O)Nc1ccccc1C(=O)N1CCCC1 10.4%
CCOC(=O)C(C(=O)NCC1CCCO1)C1CCCCC1 (stereo not given) 5.23%
CCOC(=O)C1(O)CSc2nc3sc(C(=O)O)c(C)c3c(=O)n21 (stereo not given) -2.76%
COc1ccc(-c2noc(CN(C)Cc3ccc(C)o3)n2)cc1 1.39%
COc1cc([N+](=O)[O-])ccc1NC(=O)CN1CCN(C(=O)c2ccco2)CC1 17.7%
COc1cc2c(C(=O)N3CCN(c4cccc(Cl)c4)CC3)cn(CC(C)C)c(=O)c2cc1OC -4.76%
CC1(C)Cc2c(c(N3CCOCC3)nc3sc4c(N5CCOCC5)nnnc4c23)CS1 -1.05%
CCc1ccc(NC2=NCC(=O)N2c2ccc3c(c2)OCCO3)cc1 -5.16%
CCOC(=O)C1(CC2CC2)CCN(Cc2cn[nH]c2-c2cccc(F)c2)CC1 -3.31%
Cc1ccc(NC(=O)c2ccccc2OCC(=O)c2ccccc2)cc1 3.34%
CC(/C=N/NC(=O)Cc1cccn1C)=C\c1ccccc1 32.7%
CC(/C=N/NC(=O)Cc1cccs1)=C\c1ccccc1 -13.2%
O=C(Cc1cccs1)N/N=C/C(Cl)=C/c1ccccc1 -2.46%
O=C(Cc1cc(=O)[nH][nH]1)N/N=C/C(Cl)=C/c1ccccc1 52.8%
O=C(Cc1cc(=O)[nH][nH]1)N/N=C/c1c(Cl)cccc1Cl 47.6%
O=C(Cc1ccc(Cl)cc1)N/N=C/c1c(Cl)cccc1Cl -10.8%
O=C(CCCN1C(=O)c2cccc3cccc(c23)C1=O)NCCN1CCOCC1 4.16%
O=C(CCc1nnc(CCCCc2ccccc2)o1)NCc1cccc(F)c1 -1.09%
CCC(C)Oc1cc(-c2ccnc(Nc3cccc(Cl)c3)n2)ccn1 (stereo not given) 0.9%
CC(=O)Nc1ccc(S(=O)(=O)NCc2csc(-c3cccnc3)n2)cc1 5.75%
Cc1ccc(-c2cc(C(=O)Nc3ccc(S(=O)(=O)Nc4nc(C)cc(C)n4)cc3)c3ccccc3n2)cc1 -0.85%
Cc1ccc(-c2cc(C(=O)Nc3ccc(S(=O)(=O)Nc4ncccn4)cc3)c3ccccc3n2)cc1 39.1%
CC(=O)NS(=O)(=O)c1ccc(NC(=O)c2cc(-c3ccc(C)c(C)c3)nc3ccccc23)cc1 -0.01%
CC(=O)NS(=O)(=O)c1ccc(NC(=O)c2cc(-c3cccs3)nc3ccccc23)cc1 16.1%
COc1ccc2c(c1)nc(SCC(=O)c1ccc(Br)s1)n2C 43.5%
COc1ccc(C(O)P(=O)(O)CCc2ccccc2)cc1 (stereo not given) 21.7%
CCOC(=O)CCP(=O)(O)C(O)c1ccccc1 (stereo not given) 11.7%
O=C1OC(c2ccccc2)=C/C1=C\N1CCOCC1 8.13%
CC(C)[C@H](NC(=O)c1ccccc1)C(=O)OCC(=O)N1CCc2ccccc2C1 10.5%
COc1ccc(NC(=O)c2ccc(-n3cccn3)c([N+](=O)[O-])c2)cc1 1.4%
O=C(CCCOc1ccccc1)n1nnc2ccccc21 -0.57%
O=C(CCCOc1ccc(Cl)cc1Cl)n1nnc2ccccc21 69.2%
CN1CCN(C(=O)/C=C/c2ccc3c(c2)OCO3)CC1 6.85%
COc1ccc(-n2c(=O)c3c4c(sc3n(CC(=O)NC3CCCC3)c2=O)CCCC4)c(OC)c1 0%
COc1cc(NC(=O)Cc2cccs2)c(C(=O)O)cc1OC 4.5%
O=C(CC(Nc1ccccc1Cl)C(=O)O)c1ccccc1 (stereo not given) 19.8%
Cc1c(Cl)cccc1NC(CC(=O)c1ccccc1)C(=O)O (stereo not given) 49.4%
O=C(CCCN1C(=O)c2ccccc2C1=O)Nc1nncs1 0.65%
COc1cc(-c2csc(C)n2)ccc1O -9.57%
Oc1ccc(-c2nc(-c3ccc(O)c(O)c3)cs2)cc1 25.6%
Cc1cc(Cl)cc(Cl)c1OCCCCN(C)C 1.1%
COc1ccc(/C=C/C(=O)Nc2cc(=O)n(C)c(=O)n2C)cc1 50.5%
Cn1c(NC(=O)/C=C/c2ccccc2)cc(=O)n(C)c1=O 9.82%
CCCCC(CC)CNC(=O)/C=C/c1ccc(F)cc1 (stereo not given) 9.03%
COc1ccc(S(=O)(=O)Nc2ccc3c(c2)OCCO3)cc1Cl -0.34%
Cc1cc(SCC2=NNC(=O)C2)c(Cl)cc1Cl 3.5%
O=C1CC(CSc2ccc(Cl)cc2)=NN1 7.98%
O=C(O)COc1ccc(Cl)cc1CO 20%
CCOC(=O)C1=C(C)N(C)C(C)=C(C(=O)OCC)C1c1ccc(C(=O)OC)cc1 3.78%
CC(C)NC(=O)NC(=O)COc1c(F)c(F)cc(F)c1F -8.9%
CCNC(=S)Nc1ccc2cn[nH]c2c1 14.6%
CCc1ccc(NC(=S)Nc2ccc3cn[nH]c3c2)cc1 11.2%
CC(c1ccon1)N(C)Cc1cn(C)nc1-c1cccc(Cl)c1 (stereo not given) -1.33%
O=C1/C(=C/c2ccncc2)CCC/C1=C\c1ccncc1 -3.28%
CN(C)c1ccc(/C=C2\CCC/C(=C\c3ccccc3)C2=O)cc1 5.08%
COc1ccc(CC(=O)Nc2cc(S(=O)(=O)N3CCOCC3)ccc2N2CCOCC2)cc1 2.63%
COc1ccc(NC(=O)Nc2ccc(CC(=O)O)cc2)cc1 2.73%
CC(=O)Nc1ccc(CC(=O)O)cc1 -5.89%
O=C(Nc1cccc([N+](=O)[O-])c1)Nc1cccc([N+](=O)[O-])c1 -0.88%
O=C(Nc1cccc(Cl)c1)Nc1cccc(C(=O)O)c1 -7.66%
O=C(Nc1ccccc1)Nc1cccc(Cl)c1 15.7%
O=C(Nc1cccc(Cl)c1)Nc1cccc(Cl)c1 1.69%
COC(=O)c1cccc(NC(=O)Nc2ccc(Cl)cc2)c1 2.56%
O=C(Nc1ccc(OC(F)(F)F)cc1)Nc1cccc([N+](=O)[O-])c1 2.58%

Source: PubChem BioAssay AID1619 (SRMLSC, 2009)
